Results published in PubChem BioAssay (NCATS).
Results filed as inconclusive are left out. The source made the active and inactive calls. Unless noted, calls follow the shape of the dose curve; as a rule, active = well fitted curve in either direction with a large enough effect (not every such curve was filed as active); inconclusive = small, poorly fitted or top-dose-only effect, or another doubt; inactive = flat fitted curve, though single readings scatter.

Legend:
[1] = AP1 Signaling Pathway (AID 357); settings: ME-180 AP-1-bla reporter, EGF-induced, beta-lactamase ratio, 5 h; at 17.2 µM (top of the series) unless noted; also: % is scaled to controls: 0 for no effect and ±100 for the full control effect
Method in brief: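 ME-180 cells with beta-lactamase reporter under AP-1 response element, stimulated with EC50 EGF; compounds tested in titration series, 5 h at 37 °C. CCF4 substrate added 2.5 h at room temperature; 460/530 nm emission ratio gave %activity and AC50.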

[2] = NFAT Signaling Pathway (AID 444); settings: Jurkat NFAT-bla M1, carbachol, beta-lactamase ratio, 5 h; at 17.2 µM (top of the series) unless noted;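 also: carbachol stimulus at about its EC50 of 1 µM final; % is scaled to controls: 0 for no effect and ±100 for the full control effect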
Method in brief: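 Jurkat cells carrying an NFAT-driven β-lactamase reporter and co-transfected muscarinic M1 receptor were treated with compound plus carbachol (1 uM final, an EC50 level) for 5 h at 37 °C. CCF4 loading followed for 1 h at RT; 460/530 nm ratio gave %activity.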

[3] = Stat Signaling Pathway (AID 446);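 also: ME-180 cervical cancer cells given 40 pM IL-6 alongside compound; SIE-controlled beta-lactamase reporter measured as 460/530 nm FRET emission ratio; % is scaled to controls: 0 for no effect and ±100 for the full control effect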
Method in brief: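 Screening format detects activators and inhibitors alike: ME-180 SIE-bla cells stimulated at 40 pM IL-6 for 5 hrs with compound, then dual-emission beta-lactamase read at 405 nm excitation.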

[4] = target: Glucocorticoid receptor (Homo sapiens) (UniProt P04150); assay: GR-GFP Redistribution (AID 450;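 active = compounds whose dose series gives a full or clear partial fitted curve of increased nuclear translocation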; also: potency is read from the fitted curve at half-maximal effect); settings: U2OS GR-GFP nuclear translocation, laser cytometry, 2 h
Glucocorticoid receptor (Homo sapiens), sequence (P04150 whole entry, looked up, the tested form may be a part): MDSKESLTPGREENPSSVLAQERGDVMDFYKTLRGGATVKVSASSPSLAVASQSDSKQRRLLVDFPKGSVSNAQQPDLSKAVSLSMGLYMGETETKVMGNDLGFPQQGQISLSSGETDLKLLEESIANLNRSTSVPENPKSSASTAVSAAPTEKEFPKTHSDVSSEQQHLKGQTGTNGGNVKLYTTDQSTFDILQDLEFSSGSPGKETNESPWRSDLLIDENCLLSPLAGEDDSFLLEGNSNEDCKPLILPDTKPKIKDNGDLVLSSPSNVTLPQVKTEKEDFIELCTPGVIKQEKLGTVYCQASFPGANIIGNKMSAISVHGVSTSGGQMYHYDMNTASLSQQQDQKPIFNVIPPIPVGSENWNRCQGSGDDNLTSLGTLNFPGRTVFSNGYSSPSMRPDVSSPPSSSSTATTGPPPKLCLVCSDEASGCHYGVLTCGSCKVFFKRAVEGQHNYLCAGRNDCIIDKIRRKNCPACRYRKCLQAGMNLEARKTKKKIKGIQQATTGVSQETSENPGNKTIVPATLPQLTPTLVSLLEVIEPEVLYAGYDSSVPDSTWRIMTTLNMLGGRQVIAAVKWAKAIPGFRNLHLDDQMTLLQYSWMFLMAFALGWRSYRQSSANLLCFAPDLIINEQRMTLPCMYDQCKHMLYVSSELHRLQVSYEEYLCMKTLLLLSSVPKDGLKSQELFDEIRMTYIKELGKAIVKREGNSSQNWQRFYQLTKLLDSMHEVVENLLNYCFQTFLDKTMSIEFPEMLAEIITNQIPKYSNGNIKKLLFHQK

[5] = target: Cytochrome P450 1A2 (Homo sapiens) (UniProt P05177); assay: p450-cyp1a2 (AID 410; calls by dose curve;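 also: -100% = full effect of reference inhibitor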)
Cytochrome P450 1A2 (Homo sapiens), sequence (P05177 whole entry, looked up): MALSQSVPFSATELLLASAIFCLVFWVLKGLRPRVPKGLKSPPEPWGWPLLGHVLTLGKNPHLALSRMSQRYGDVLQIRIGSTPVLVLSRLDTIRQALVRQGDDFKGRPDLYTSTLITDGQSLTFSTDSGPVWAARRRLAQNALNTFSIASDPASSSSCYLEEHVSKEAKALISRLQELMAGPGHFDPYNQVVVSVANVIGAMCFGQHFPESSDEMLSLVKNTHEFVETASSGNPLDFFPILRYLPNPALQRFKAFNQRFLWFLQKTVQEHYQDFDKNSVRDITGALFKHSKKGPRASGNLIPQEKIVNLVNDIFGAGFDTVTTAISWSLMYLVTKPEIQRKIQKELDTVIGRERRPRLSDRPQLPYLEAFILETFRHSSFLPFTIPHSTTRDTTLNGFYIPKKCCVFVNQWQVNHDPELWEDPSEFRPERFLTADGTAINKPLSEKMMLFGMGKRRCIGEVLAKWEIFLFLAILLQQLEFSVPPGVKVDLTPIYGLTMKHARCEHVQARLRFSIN
Method in brief: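 Inhibition was calculated relative to 57 uM furafylline (full inhibition). The reaction used human CYP1A2 at 20nM with Luciferin-ME at its Km, 100uM, driven by an NADPH-regenerating system for 60 min at room temperature.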

[6] = target: Glucocorticoid receptor (Homo sapiens) (UniProt P04150); assay: GR-EFC Redistribution (AID 451; calls by dose curve; also: potency is read from the fitted curve at half-maximal effect); settings: CHO-K1 GR-EFC translocation, beta-gal luminescence, 2 h
Method in brief: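 CHO-K1 cells stably expressing nuclear-localized β-gal enzyme acceptor and GR fused C-terminally to the enzyme donor fragment; ligand-driven nuclear translocation restores β-gal by complementation. Compounds titrated up to 46 uM final, 2 h at 37 °C; luminescence read.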

[7] = target: Mitogen-activated protein kinase 10 (Mus musculus) (UniProt Q61831); assay: JNK3 AlphaScreen Assay (AID 530);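 also: kinase came from lysate of stimulated human HepG2 cells; signal reports phosphorylation of biotinylated GST-cJun 1-79 at Ser73 with 10 µM ATP; % is scaled to controls: 0 for no effect and ±100 for the full control effect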
Method in brief: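 JNK3 came from HepG2 lysates pre-activated with IL-1beta and TNF-alpha and phosphorylated biotinylated GST-cJun (1-79) at 10 uM ATP, pH 7.6, room temperature. Compounds were titrated. AlphaScreen signal used anti-phospho-cJun (Ser73) antibody.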

[8] = target: 3',5'-cyclic-AMP phosphodiesterase 4B (Homo sapiens) (UniProt Q07343); assay: qHTS Assay for Inhibitors of PDE-IV (AID 607; active = well fitted activation curve with a large enough effect in the main read-out, with a control signal flat, not every such curve was filed as active; also: % of control where 0% means no effect)
3',5'-cyclic-AMP phosphodiesterase 4B (Homo sapiens), sequence (Q07343 whole entry, looked up): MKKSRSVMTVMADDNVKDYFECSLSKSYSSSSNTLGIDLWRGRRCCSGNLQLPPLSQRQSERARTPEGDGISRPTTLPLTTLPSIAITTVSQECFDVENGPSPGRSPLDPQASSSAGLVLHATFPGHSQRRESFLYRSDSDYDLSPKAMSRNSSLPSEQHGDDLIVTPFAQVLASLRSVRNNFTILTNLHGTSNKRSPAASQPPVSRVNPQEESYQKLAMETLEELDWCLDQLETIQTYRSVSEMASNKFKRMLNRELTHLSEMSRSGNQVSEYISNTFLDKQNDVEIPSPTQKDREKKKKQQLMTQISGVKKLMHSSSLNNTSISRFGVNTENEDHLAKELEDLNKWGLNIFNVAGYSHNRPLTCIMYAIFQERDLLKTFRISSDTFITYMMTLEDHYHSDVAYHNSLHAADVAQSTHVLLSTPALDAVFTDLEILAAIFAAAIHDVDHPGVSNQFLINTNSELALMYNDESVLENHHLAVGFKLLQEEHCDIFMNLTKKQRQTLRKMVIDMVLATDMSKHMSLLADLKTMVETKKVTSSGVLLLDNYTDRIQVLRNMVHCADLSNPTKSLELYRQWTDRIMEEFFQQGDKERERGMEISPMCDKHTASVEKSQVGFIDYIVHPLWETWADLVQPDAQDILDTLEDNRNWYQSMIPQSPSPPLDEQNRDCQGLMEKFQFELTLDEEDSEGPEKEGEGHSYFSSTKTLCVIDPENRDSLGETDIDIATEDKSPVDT
Method in brief: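 The readout is membrane depolarisation from a cAMP-sensing CNG channel, detected with a potential dye at ex 535/em 590. Cells were HEK293-derived (endogenous PDE-IV) at 1000 cells/well, titrated up to 22.9 uM final.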

CC(C)C(=O)N1CCN(CCN=Cc2c(O)n(C)c(=O)n(C)c2=O)CC1
inactive: activity change, negative = inhibition [1] 10.2% | activity change, negative = inhibition [2] -6.53% | outcome [3] | Potency [4] > 20.6 µM

CC1(C)[C@@H]2CC[C@]1(C)CN(CCC[N+](C)(C)C)C2
inactive: activity change, negative = inhibition [1] -4.07% [at 7.69 µM] | activity change, negative = inhibition [5] -6.8% [at 2.29 µM] | activity change, negative = inhibition [2] -12.6% [at 7.69 µM] | Potency [4] > 46 µM | Potency [6] > 9.22 µM | activity change, negative = inhibition [7] 0.443% [at 11.4 µM] | outcome [8]

CCOc1ccc(Cc2c(O)[nH]c(=O)[nH]c2=O)cc1
inactive: activity change, negative = inhibition [1] -3.54% | activity change, negative = inhibition [2] 3.49% | outcome [3] | Potency [4] > 20.6 µM

O=C(c1ccco1)C12CN3CN(CN(C3)C1)C2
inactive: activity change, negative = inhibition [1] 4.87% | activity change, negative = inhibition [2] -11.2% | outcome [3] | Potency [4] > 20.6 µM

O=c1[nH]c(=O)n(C2CCCCC2)c(O)c1C=NCCCn1ccnc1
inactive: activity change, negative = inhibition [1] 0.159% | activity change, negative = inhibition [2] -4.42% | outcome [3] | Potency [4] > 20.6 µM

CC(C)OC(=O)c1c(N)n(Cc2ccco2)c2nc3ccccc3nc12
inactive: activity change, negative = inhibition [1] -15.7% | activity change, negative = inhibition [2] 17.6% | outcome [3] | Potency [4] > 20.6 µM

CN1CCc2c(c(N3CCCCC3)nc3n[nH]c(N)c23)C1
inactive: activity change, negative = inhibition [1] -3.37% | activity change, negative = inhibition [2] -4.59% | outcome [3] | Potency [4] > 20.6 µM

O=c1[nH]c(=O)n(-c2cccc3ccccc23)c(O)c1C=NCCCn1ccnc1
inactive: activity change, negative = inhibition [1] 14.5% | activity change, negative = inhibition [2] -7.5% | outcome [3] | Potency [4] > 20.6 µM

C=CCOC(=O)C1=C(C)OC(N)=C(C#N)C12C(=O)N(CN1CCOCC1)c1ccccc12 (stereo not drawn)
inactive: activity change, negative = inhibition [1] 2.42% | activity change, negative = inhibition [2] -2.25% | outcome [3] | Potency [4] > 20.6 µM

COc1ccc(Cn2c(O)c(C=NCCCn3ccnc3)c(=O)[nH]c2=O)cc1
inactive: activity change, negative = inhibition [1] -15.8% | activity change, negative = inhibition [2] -15.1% | outcome [3] | Potency [4] > 20.6 µM

CC(=O)OC1N=C(c2ccccc2)c2ccccc2NC1=O (stereo not drawn)
inactive: activity change, negative = inhibition [1] -8.32% | activity change, negative = inhibition [2] 11.5% | outcome [3] | Potency [4] > 20.6 µM

CCCCCCn1c(O)c(C=NCCN2CCCCC2)c(=O)[nH]c1=O
inactive: activity change, negative = inhibition [1] 10.2% | activity change, negative = inhibition [2] 4.87% | outcome [3] | Potency [4] > 20.6 µM

COc1ccc(C2SCC(=O)Nc3c2c(=O)[nH]n3C2CCCCCC2)cc1 (stereo not drawn)
inactive: activity change, negative = inhibition [1] -18.2% | activity change, negative = inhibition [2] 1.93% | outcome [3] | Potency [4] > 20.6 µM

CCCCc1nc2ccccc2c(=O)n1-c1ccccc1O
inactive: activity change, negative = inhibition [1] -4.36% | activity change, negative = inhibition [2] -4.7% | outcome [3] | Potency [4] > 20.6 µM

CC1(c2ccccc2)NCCN2C(=O)CSC21 (stereo not drawn)
inactive: activity change, negative = inhibition [1] 2.95% | activity change, negative = inhibition [2] -7.83% | outcome [3] | Potency [4] > 20.6 µM
